{"source": "PubChem BioAssay AID624300", "about": "(Southern Research Specialized Biocontainment Screening …, 2012)", "note": "About 360 (15%) of roughly 2,400 compounds were called active. Only a sample is shown. Entries with a potency or affinity are not part of this list. Values without a mark were called inactive.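 How the source made its calls: active means viability falls under 70% at one or more tested concentrations, taken as toxicity; inactive means viability stays over 70% at every dose.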", "data": [{"test": "viability loss in HeLa cells – cytotoxicity control for MgcRacGAP inhibitor project, dose response (AID 624300);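 further: 100% = median of untreated control wells on the same plate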", "details": "CellTiter-Glo luminescence, 24 h; series mostly up to 100 µM; viability: at the top concentration", "units": {"viability": "%"}, "values": [{"compound": "O=C(O)c1cccc2cccc(-c3c4ccc(=O)c(O)c-4oc4c(O)c(O)ccc34)c12", "viability": 97.2}, {"compound": "Cc1cc(=O)oc2c(O)c(O)ccc12", "viability": 87.6}, {"compound": "CC(C(=O)NCC(=O)Nc1ccc(F)c(F)c1F)N1CCN(c2ccc(O)cc2)CC1", "note": "(stereo unspecified)", "viability": 107}, {"compound": "Cc1cc(C(=O)c2cnc(/N=C/N(C)C)s2)cc(C)c1O", "viability": 94.2}, {"compound": "COc1cc(/C=N/NC(=O)C(=O)N2CCCC2)ccc1O", "viability": 103}, {"compound": "Oc1ccc(Br)cc1C=Nc1ccc2[nH]ncc2c1", "viability": 90.4}, {"compound": "Oc1ccccc1/C=N/n1c(-c2ccccc2)n[nH]c1=S", "viability": 104}, {"compound": "O=[N+]([O-])c1cccc(/C=N/n2c(-c3cccnc3)n[nH]c2=S)c1", "viability": 98.9}, {"compound": "CCN(c1ccccc1)S(=O)(=O)c1ccc(OC)c(NC(=O)CNCCc2ccccc2)c1", "viability": 94.7}, {"compound": "CCOC(=O)CCNC(C)C1COc2ccccc2O1", "note": "(stereo unspecified)", "viability": 102}, {"compound": "O=C(COC(=O)c1c2c(nc3ccccc13)/C(=C/c1ccco1)CC2)NC1CCCC1", "viability": 89.1}, {"compound": "COC(C(=O)N/N=C(\\C)CC(=O)Nc1ccc(N(C)C)cc1)c1ccccc1", "note": "(stereo unspecified)", "viability": 106}, {"compound": "CC(C)c1ccc(NC(=O)CNCC(c2ccccc2)N(C)C)cc1", "note": "(stereo unspecified)", "viability": 98.1}, {"compound": "COc1cc(N=Nc2c(C)n(C)n(-c3ccccc3)c2=O)ccc1N", "viability": 95.7}, {"compound": "Oc1ccc(/C=N/N=C/c2ccc(O)cc2)cc1", "viability": 102}, {"compound": "COc1cccc(OC)c1OCCCCN1CCCC1", "viability": 102}, {"compound": "Cc1cccn2c(NCc3ccc4c(c3)OCO4)c(-c3ccc(O)cc3)nc12", "viability": 98.5}, {"compound": "C/C(CC(=O)Nc1ccc(N(C)C)cc1)=N\\NC(=O)c1ccc([N+](=O)[O-])cc1Cl", "viability": 103}, {"compound": "Cc1cc(/C=C(\\C#N)C(=O)N2CCCCC2)cc(C)c1O", "viability": 94.2}, {"compound": "COc1ccc(N2C(=O)CC(Nc3ccc(N4CCOCC4)cc3)C2=O)c(OC)c1", "note": "(stereo unspecified)", "viability": 106}, {"compound": "CN1C=CC(=CC=C2C=CC(=O)C=C2)C=C1", "viability": 93.8}, {"compound": "COc1cc(/C=C/C(=O)OC(C)C(=O)Nc2c(C)n(C)n(-c3ccccc3)c2=O)ccc1O", "note": "(stereo unspecified)", "viability": 99.9}, {"compound": "COc1cc(/C=N/NC(=O)c2nnn(-c3nonc3N)c2C(C)C)ccc1O", "viability": 96.8}, {"compound": "CCN1CCN(CCOc2ccc(Br)cc2C)CC1", "viability": 95.3}, {"compound": "COc1ccc(-c2cn[nH]c2-c2ccc(O)cc2O)cc1", "viability": 101}, {"compound": "COc1ccccc1-c1cn[nH]c1-c1ccc(O)cc1O", "viability": 104}, {"compound": "CN1CCN(Cc2coc3c(Cl)cc(Cl)cc3c2=O)CC1", "viability": 101}, {"compound": "CN1C(=O)C2C(c3ccc(N(C)C)cc3)=NN(Cc3ccccc3)C2C1=O", "note": "(stereo unspecified)", "viability": 97}, {"compound": "CC(C(=O)Nc1ccc2c(c1)OCO2)N1CCN(C)CC1", "note": "(stereo unspecified)", "viability": 101}, {"compound": "CCN(CC)CCn1c2ccccc2c(=O)c2c(O)ccc(O)c21", "viability": 93}, {"compound": "CCN(CC)CCCNCC(=O)Nc1cc(C)on1", "viability": 105}]}]}
